In PubChem BioAssay (NCATS) one finds activity change, negative = inhibition, Potency and outcome data, which are given here for eleven compounds.

Inconclusive results are not listed. Active and inactive are the calls of the source. The call rests on the fitted dose curve. Square brackets hold non-standard residues; d marks the D form. Peptide text beside a SMILES is read from it.
Potency means the concentration at half of the fitted maximal effect.

A short description of the assay: Primary qHTS to identify inhibitors of SARS-CoV-2 cell entry (AID 1645846). Further: nearly all actives have a fitted effect of over 45% in size. To be noted: SARS-CoV-2 pseudovirus cell entry assay, luminescence; activity change, negative = inhibition: at 57.1 µM (top of the series) unless noted. The gist of the method: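 Inhibition of spike-mediated entry was scored in human ACE2-transfected Expi293F cells. Particles were MLV-pseudotyped with Wuhan-Hu-1 S carrying a 19-aa C-terminal deletion; signal was luciferase after two days, scaled between spike PP and fusion-protein-free PP.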
Background: qHTS replaces the single test concentration by a dilution series.
Consider `Cc1ccc(NC(=O)c2ccc(CN3CCNCC3)cc2)cc1Nc1nccc(-c2cccnc2)n1`, for which the activity change, negative = inhibition is -27.5%.

For the compound `Nc1cc(COc2c(Cl)cc(C[C@H](N)C(=O)O)cc2Cl)c2oc(-c3ccccc3)nc2c1`, the activity change, negative = inhibition is -18.9%.

Consider `CCCCCCCCCCCCC[N+](C)(C)Cc1ccccc1`, for which the Potency is 20 µM (active).

In the case of `CC1=C(c2ccc(O)cc2)[C@H](c2ccc(OCCN3CCCCC3)cc2)Oc2cc(O)ccc21`, the activity change, negative = inhibition was -47.4%. Same read-out and setting: the result for `Cc1cc(O[C@@H](CCC(F)(F)F)c2ccc(C(=O)NCCC(=O)O)cc2)cc(C)c1-c1ccc(C(C)(C)C)cc1` reads -0.0119%. `C1=C/COCc2cc(ccc2OCCN2CCCC2)Nc2nccc(n2)-c2cccc(c2)COC/1`: the Potency was 3.16 µM (active). On to `CN(C)CCNC(=O)COc1c2cccc1Cc1cccc(c1OCC(=O)NCCN(C)C)Cc1cccc(c1OCC(=O)NCCN(C)C)Cc1cccc(c1OCC(=O)NCCN(C)C)C2`, for which the outcome is “inactive [at 11.3 µM]”.

As to `COCCNc1cc(NC(=O)N2CCCc3cc(CN4CCN(C)CC4=O)c(C=O)nc32)ncc1C#N`, the activity change, negative = inhibition is -9.55% [at 11.3 µM].

As to `CC1(C)CC[C@]2(C(=O)O)CC[C@]3(C)C(=CC[C@@H]4[C@@]5(C)C[C@@H](O)[C@H](O)C(C)(C)[C@@H]5CC[C@]43C)[C@@H]2C1`, the Potency entry was “inactive”. Turning to `CC(C)C[C@@H]1NC(=O)[C@@H](C(C)C)NC(=O)[C@@H]2CCCN2C(=O)[C@@H](CC(=O)O)NC(=O)[C@@H](Cc2c[nH]c3ccccc23)NC1=O` (cyclo(L[dW][dD]P[dV])), the activity change, negative = inhibition was -6.47%.

Consider `O=S(=O)(NCCNC/C=C/c1ccc(Br)cc1)c1cccc2cnccc12`, for which the activity change, negative = inhibition is -22.5%.
